Compound activity deposited in PubChem by National Center for Advancing Translational Sciences (NCATS).
KinaseGlo FLuc – Kinase-Glo luciferase inhibition (counter-screen); Q27757; Kinase-Glo luciferase, ATP luminescence, 8 min; actives 0.28% (n = 200,000); Potency, µM (series often up to 38.3 µM), for the others: at the highest dose activity change, negative = inhibition, hits mostly inhibitors; further: on the % scale 0 is the no-effect control and ±100 the full control effect; nearly all actives have a fitted effect of over 60% in size
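Recombinant Kinase-Glo luciferase, 10 uM ATP (linear range), luciferin; imidazole pH 7.2 / KCl / MgCl2 / Tween / BSA buffer; 8 min RT; luminescence.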
NPC1 promoter act – NPC1 promoter activation | Huh7 NPC1 promoter luciferase reporter, 24 h | Potency, µM (highest dose often 9.22 µM), without a hit: top-dose activation, actives largely listed as activators | actives 2.4% (n = 320,000) | AID 485313; further: % of control where 0% means no effect; nearly all actives have a fitted effect of over 60% in size
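Huh7 cells stably carrying NPC1 promoter–luciferase, plated in Opti-MEM with 10% FBS for 2 h, were exposed to compound in DMSO for 24 h at 37 °C; luciferase reagent was added for 10 min and luminescence read.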
ELG1 genotox – inducers of genotoxicity in HEK293T ELG1-luciferase cells | Potency, µM (top dose mostly 46 µM), without a hit: at the highest dose activity change, positive = activation, most hits filed as activators | actives 1.3% (n = 330,000) | HEK293T ELG1-luciferase reporter, luminescence, 16 h | AID 504466; further: % of control where 0% means no effect; nearly all actives have a fitted effect of over 60% in size
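After overnight (16 hr) compound treatment at 37 °C, ELG1-luciferase HEK293T cells were lysed with ONE-Glo; luminescence quantified 30 min later at room temperature.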
FLuc modulator – firefly luciferase modulation, counter-screen for miR-21 project | P08659 | purified FLuc, Km substrates, luminescence inhibition | Potency, µM (highest dose often 57.5 µM), for inactives: top-dose activity change, negative = inhibition, usual class: inhibitors | actives 6.9% (n = 360,000);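 further: plate controls were vehicle for no effect and reference inhibitor for full effect; nearly all actives have a fitted effect of over 55% in size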
Target sequence (P08659 whole entry, looked up): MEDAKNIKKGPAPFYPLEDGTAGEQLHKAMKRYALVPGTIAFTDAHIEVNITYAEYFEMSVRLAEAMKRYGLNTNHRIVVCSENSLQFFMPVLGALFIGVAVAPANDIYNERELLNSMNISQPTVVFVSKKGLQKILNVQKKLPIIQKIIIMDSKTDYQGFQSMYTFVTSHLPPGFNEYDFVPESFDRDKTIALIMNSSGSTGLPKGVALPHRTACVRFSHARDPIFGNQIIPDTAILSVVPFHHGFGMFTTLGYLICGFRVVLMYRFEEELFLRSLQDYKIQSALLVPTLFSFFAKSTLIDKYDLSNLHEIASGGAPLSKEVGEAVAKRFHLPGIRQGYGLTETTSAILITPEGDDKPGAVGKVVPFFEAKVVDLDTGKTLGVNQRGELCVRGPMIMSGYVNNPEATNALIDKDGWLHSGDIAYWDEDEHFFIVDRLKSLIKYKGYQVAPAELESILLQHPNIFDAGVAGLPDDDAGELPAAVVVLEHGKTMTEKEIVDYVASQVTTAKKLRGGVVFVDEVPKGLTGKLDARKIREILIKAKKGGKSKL
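Purified P. pyralis luciferase, 10 nM final, with Km-level 10 uM D-luciferin and 10 uM ATP in 50 mM Tris acetate pH 7.5, 10 mM Mg acetate, 0.01% Tween-20, 0.05% BSA; 6-point qHTS titration about 60 µM downward; luminescence read.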
Rab9 prom act – Rab9 promoter activation; Huh7 Rab9 promoter-luciferase reporter, luminescence, 24 h; Potency, µM (highest dose often 9.22 µM), inactives show top-dose activation, negative = inhibition, actives largely listed as activators; actives 2.8% (n = 320,000); further: % of control where 0% means no effect; nearly all actives have a fitted effect of over 60% in size
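Stable Rab9-luc Huh7, 1500 cells/well, 2 h settle; cmpd in DMSO, 24 h, 37 °C/5% CO2; luciferase reagent 10 min RT; luminescence.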
SMN2 splice enh – enhancers of SMN2 splice variant expression; Potency, µM (doses to about 46.1 µM), for the others: at the highest dose activity change, positive = activation, actives largely listed as activators; actives 2.8% (n = 210,000); HEK293 SMN2-luciferase splicing reporter, luminescence, 30-36 h; further: % of control where 0% means no effect; nearly all actives have a fitted effect of over 55% in size
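HEK293 cells carry an SMN2 […]–luciferase reporter in which exon 7 inclusion puts luciferase in frame. Cells were plated 10-12 h before compound addition, then incubated 30-36 h at 37C. ONE-Glo luminescence was read; sodium butyrate at 4.5 mM final served as control.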
An asterisk follows results filed as active; u = inconclusive; x = no result given; [ ] = remark or other dose. Most compounds without a hit are left out; they make up all but 7.4% or so of the library. The call rests on the fitted dose curve; in most records, active means well fitted curve in the direction sought with a large enough effect; inconclusive means small, poorly fitted or top-dose-only effect, or another doubt; inactive means no such curve, though single readings can be large; an effect the other way counts as inactive or inconclusive. Potency means the concentration at half of the fitted maximal effect.

SMILES	KinaseGlo FLuc	NPC1 promoter act	ELG1 genotox	FLuc modulator	Rab9 prom act	SMN2 splice enh
N/C(=N\OC(=O)c1cccc2ccccc12)c1cccnc1	-5%	20%	u	12µM*	28%	x
COc1ccc(S(=O)(=O)NCCc2sc(-c3ccccc3)nc2C)cc1F	x	x	x	-11%	x	x
COc1ccc2nc(SCC(=O)C(C)(C)C)[nH]c2c1	x	2µM*	15µM*	u	2.2µM*	x
CS(=O)(=O)N1CCC(C(=O)Nc2ccc(Cl)c(Cl)c2)CC1	1%	0%	-1%	0%	-3%	x
COc1cc(/C=N/NC(=O)c2cccnc2)cc2c1OCO2	x	-1%	1%	-4%	6%	x
O=C(NCc1ccccc1)c1ccc(NC(=O)c2nsc3ccccc23)cc1	x	x	x	6µM*	x	x
CCc1ccc(C(=O)COC(=O)[C@@H](NC(N)=O)[C@@H](C)CC)cc1	-1%	18%	u	1.3µM*	u	-3%
CCCn1c(/N=C/c2ccc3c(c2)OCO3)nc2ccccc21	-3%	11%	-2%	4.8µM*	1%	-32%
c1cncc(CNc2ccc3c(c2)OCO3)c1	15%	11%	9%	-19%	2%	-5%
O=C(Nc1ncc(Cc2cccc(C(F)(F)F)c2)s1)C1CCCO1 (stereo not drawn)	x	13%	0%	u	21%	x
Cc1cc(C(=O)CSc2nc3ccccc3c(=O)[nH]2)c(C)n1CC1CCCO1 (stereo not drawn)	-2%	16%	14%	13µM*	u	-53%
O=C(N/N=C/c1ccc(OC(=O)c2ccccc2Br)cc1)c1ccccn1	x	1%	2%	3%	-1%	x
COCCCNC(=S)N/N=C/c1ccccc1O	x	u	2%	12µM*	u	x
COc1ccc(NC(=S)Nc2ccccc2)cc1	-5%[7.66 µM]	-1%	3%	-19%	14%	-2%[9.22 µM]
COc1ccc(/C=N/NC(=O)c2cc(-c3ccccc3)nc3ccccc23)c(OC)c1	x	3%	-6%	17µM*	12%	x
O=C(O)CCC(=O)N1CCN(c2ccccn2)CC1	-3%	-2%	-1%	3%	10%	2%
CN(c1ccccc1)S(=O)(=O)c1ccc(NC(=O)c2ccc(-c3ccccc3)cc2)cc1	-4%	-6%	-4%	-5%	-8%	x
CCOc1ccc(NC(=O)c2cccc3ccccc23)cc1	x	-11%	4%	-17%	14%	x
COC(=O)c1ccccc1NC(=O)NCCc1c(C)nn(C)c1C	x	x	x	-8%	x	x
C(=N/n1c2ccccc2c2ccccc21)/c1ccco1	0%	-5%	-9%	0%	-2%	u
Cc1sc(NC(=O)C2=COCCO2)c(C(N)=O)c1C	x	14%	28%	17µM*	22%	x
Cc1nn(-c2ccccc2)c(Cl)c1/C=N/NC(N)=O	x	18%	u	u	18%	x
C/C(=N\NC(=O)c1cc(O)ccc1O)c1cccc(NC(=O)c2cccc(Cl)c2)c1	x	1%	7%	8.5µM*	4%	x
O=C(O)c1cccc(NC(=O)c2ccc3c(c2)C(=O)N(C2CCCCC2)C3=O)c1	x	1.6µM*	u	0.19µM*	1µM*	x
Cc1nc2nc(-c3ccccc3)[nH]n2c(=O)c1Cc1ccccc1	-5%	25%	9%	19µM*	21%	13µM*
SMILES	KinaseGlo FLuc	NPC1 promoter act	ELG1 genotox	FLuc modulator	Rab9 prom act	SMN2 splice enh
Nc1nc(CCl)nc(Nc2ccccc2)n1	x	-36%	-11%	u	-48%	x
O=C(Nc1cccnc1)c1cc2c(ccc3ccccc32)o1	-4%	x	x	0.95µM*	x	11µM*
CCC(=O)Nc1nnc(/C=C/c2ccc(OC)cc2)s1	x	u	14%	6µM*	u	x
O=C1CN(C(=O)c2cc([N+](=O)[O-])ccc2Cl)C(c2ccc(F)cc2)c2cc(F)ccc2N1 (stereo not drawn)	-1%	-1%	-7%	6%	-6%	20%
CC(C)(C)N1C(=O)c2ccc(C(=O)Nc3ccc(C(=O)O)cc3)cc2C1=O	x	7%	-1%	11µM*	6%	x
COc1ccc(-c2nnc(SCc3ccccc3F)o2)cc1	-1%	1.3µM*	1µM*	1.5µM*	1.4µM*	11µM*
Cc1ccc(NC(=O)CC(=O)c2ccccc2)cc1C	x	u	u	15µM*	4µM*	x
NC(=O)COC(=O)c1sc2ccccc2c1Cl	-2%	4%	1%	u	-1%	12%
Cc1nc(C)c(C(=O)Nc2ccc(Oc3ccccc3)cc2)o1	-2%	-5%	0%	24µM*	-9%	-96%
CC(=O)C1=C(O)C(=O)N(c2ccccn2)C1c1ccc(C)cc1 (stereo not drawn)	x	3%	0%	-2%	-3%	x
O=C(Nc1cccc(Cl)c1)c1cc(-c2ccco2)on1	x	2%	4%	2.7µM*	-2%	x
COc1ccc(OCCSc2nc(N)cc(=O)[nH]2)cc1	-1%	-2%	0%	-11%	-2%	x
CC(C)(C)OC(=O)N/N=C/c1ccc(Br)cc1	0%	u	u	12µM*	1.6µM*	11µM*
O=C(N/N=C/c1ccncc1)c1cccc(NC(=O)c2ccc(Cl)cc2)c1	1%	-2%	2%	-7%	-3%	-18%
Clc1ccccc1/C=C/c1ccnc2ccccc12	x	14%	4%	19µM*	17%	x
O=C(O)COc1ccccc1/C=N/NC(=O)CSc1nnc(SCc2cccc3ccccc23)s1	x	2%	0%	19µM*	-4%	x
O=C(O/N=C1/CCSc2ccccc21)c1ccc(F)cc1	u	7%	0%	0.34µM*	-1%	-21%
CCc1cccc(NC(=O)C2CCCN2C(=O)Nc2ccc(C)cc2)c1 (stereo not drawn)	x	0%	3%	3%	1%	x
CCc1ccc(NC(=O)CSc2ccc3nc(-c4ccc(OC)cc4)cn3n2)cc1	x	x	x	2.7µM*	x	x
O=C(O)c1ccccc1NS(=O)(=O)c1ccccc1F	-3%	x	x	x	x	x
Cc1cc2ncc(-c3ccccc3)nc2cc1C	x	1.3µM*	1.6µM*	0.6µM*	0.79µM*	5µM*
N#Cc1ccc(NC(=O)COC(=O)CCNS(=O)(=O)c2ccccc2)cc1	-1%	-1%	3%	0%	-4%	3%
CC(=O)Nc1ccc(/C=C2\CCc3ccccc3C2=O)cc1	x	3.2µM*	u	6.7µM*	u	x
